Assay outcomes: PubChem BioAssay, several laboratories
Shown are actives, neighbours in structure and some others; about 4.3% of the full set was active somewhere.
NR3A LBD binder: modulates the human NR3A ligand-binding domain | NR3A LBD differential scanning fluorimetry, Tm shift; 0% = protein alone, 100% = glycine-bound protein | Tm shift relative to glycine control, % at 25 µM | actives 2.5% (n = 340,000) | AID 1259313;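 active means melting temperature shift of at least 10% of the positive control shift, at one fixed dose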
rCAG binder: molecules binding r(CAG) RNA repeats; AID 651821; r(CAG) RNA repeat, TO-PRO-1 dye displacement fluorescence; inhibition, % at 3 µM; actives 1.3% (n = 370,000);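 active means inhibition above the plate cutoff, the mean of all test compounds on that plate plus 3 SD, cut at about 35% in these data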;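 further: 0% = DMSO alone and 100% = 100 µM mitoxantrone as full dye displacement; higher means more dye released from RNA so lower well fluorescence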
NadD inh: blocks S. aureus nicotinate mononucleotide adenylyltransferase. purified NadD enzyme, colorimetric absorbance read-out. actives 0.78% (n = 360,000). inhibition, % at 20 µM; in the data active means inhibition above about 26%
FAS-TE inh: blocks the thioesterase domain of human fatty acid synthase; P49327; actives 0.67% (n = 360,000); recombinant FAS-TE, OMFH fluorogenic substrate, fluorescence endpoint; inhibition, % at 15 µM;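 active means compounds whose normalised, plate-corrected inhibition of enzyme fluorescence in the single-dose primary screen is 50% or more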;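 further: 0% = DMSO with enzyme and 100% = substrate without enzyme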
* marks the source's active call; other numbers are inactive results.

Nc1ccc(OCCCc2c(N)nc(N)nc2N)cc1 was read as NR3A LBD binder 0.5, rCAG binder 5.1, NadD inh 44.2* and FAS-TE inh -3.4.
CCN(CC)S(=O)(=O)c1ccc2[nH]c(=O)cc(C(=O)NCC3CCCO3)c2c1 (centres undefined) was read as NR3A LBD binder 16.8*, rCAG binder -0.8, NadD inh 0.4 and FAS-TE inh -3.4.
Screening COc1ccc(NC(=O)/C=C/c2ccc(OC(F)F)cc2)cn1 returned NR3A LBD binder 3.4, rCAG binder -0.1, NadD inh 0.7 and FAS-TE inh 4.7.
Screening CCCN(CC1CC1)c1c2c(nc3ncnn13)CCCC2 returned rCAG binder 0.3.
For Oc1ccccc1C=NN1CCCCCC1 the results were NR3A LBD binder 2.4, rCAG binder -0.8, NadD inh -0.9 and FAS-TE inh 11.2.
Screening COc1cc(O)c(CC=C(C)C)c(O)c1C(=O)CCc1ccc(O)cc1 returned NR3A LBD binder 18.6*, rCAG binder 16.3, NadD inh -3.3 and FAS-TE inh -48.6.
Screening C[C@@H]1CN([C@H](C)CO)C(=O)c2cc(NC(=O)Nc3ccc(C(F)(F)F)cc3)ccc2O[C@H]1CN(C)C(=O)Nc1ccc(F)cc1 returned NR3A LBD binder 18.4*, rCAG binder 24.9, NadD inh 12.5 and FAS-TE inh 18.5.
For COc1cccc(N/C=C/C(=O)c2ccc(Br)cc2)c1 the results were NR3A LBD binder 1.8, rCAG binder 4.9, NadD inh 1.1 and FAS-TE inh 22.2.
Screening CCCCn1c(N)c(N(C)C(=O)C2CCCC2)c(=O)[nH]c1=O returned NR3A LBD binder 14.7*, rCAG binder 1.2, NadD inh 0.3 and FAS-TE inh -8.1.
COc1ccccc1C(=O)Nc1ccc(S(=O)(=O)Nc2cc(C)nc(C)n2)cc1 was read as NR3A LBD binder 15.7*, rCAG binder 10.1, NadD inh 4.2 and FAS-TE inh -4.5.
For Cc1ccc(/C=C(\C#N)c2nc3ccccc3[nH]2)s1 the results were NR3A LBD binder 18.8*, rCAG binder 5.0, NadD inh -7.6 and FAS-TE inh 2.1.
Screening CC(C)C[C@@H]1COc2cc(Br)ccc2S(=O)(=O)N1Cc1cn(Cc2ccc(C(F)(F)F)cc2)nn1 returned rCAG binder 0.3.
Screening CN1/C(=C\C(=O)c2cccc([N+](=O)[O-])c2)Sc2ccccc21 returned NR3A LBD binder 12.4*, rCAG binder 5.3, NadD inh 1.1 and FAS-TE inh 2.8.
`Cc1cc(C)cc(N(CC(=O)NC2CCC(C)CC2)S(=O)(=O)c2ccc(C)c(C)c2)c1` (centres undefined) gave rCAG binder 1.0.
`COc1ccc(-c2cn3ccccc3n2)cc1` gave NR3A LBD binder 26.1*, rCAG binder -0.7, NadD inh -6.9 and FAS-TE inh -5.3.
Oc1ccc(C=NNC(=S)Nc2ccc(F)cc2)c(O)c1 was read as NR3A LBD binder 27.2*, rCAG binder 8.3, NadD inh 1.0 and FAS-TE inh 0.4.
`COc1ccc([N+](=O)[O-])cc1C1NN=C(c2ccccc2O)S1` (centres undefined) gave NR3A LBD binder 7.2, rCAG binder 13.3, NadD inh 34.8* and FAS-TE inh 9.9.
Cc1ccccc1C(=O)NC1CCCCN(C(C)C)C1=O (centres undefined) was read as rCAG binder 1.5.
For O=C(NC(NC(=S)Nc1c(Cl)cc(Cl)cc1Cl)C(Cl)(Cl)Cl)OCc1ccccc1 (centres undefined) the results were NR3A LBD binder 20.9*, rCAG binder 4.4, NadD inh 25.8 and FAS-TE inh 15.5.
CC(NCc1ccco1)C(=O)N1CCN(c2cccc(C(F)(F)F)c2)CC1 (centres undefined) was read as rCAG binder 0.2.
For Cc1cc(C(C#N)c2ccccc2F)n2ncnc2n1 (centres undefined) the results were NR3A LBD binder 14.6*, rCAG binder 3.7, NadD inh -0.2 and FAS-TE inh 5.4.
`CC(C)[C@@H](C)/C=C/[C@@H](C)[C@H]1CC[C@@H]2[C@]1(C)CCC1[C@]23C=C[C@]2(C[C@@H](O)CC[C@]12C)N(C(=O)Cc1ccccc1)O3` (some centres undefined) gave rCAG binder 2.8.
For O=C(N/N=C/C=C\c1cccc([N+](=O)[O-])c1)c1cccnc1 the results were NR3A LBD binder 12.5*, rCAG binder -0.1, NadD inh -0.1 and FAS-TE inh 0.8.
CNC(=O)c1cccnc1Nc1cccc(C(F)(F)F)c1 was read as NR3A LBD binder -2.6, rCAG binder -3.0, NadD inh -0.4 and FAS-TE inh 10.1.
For Cc1ccc(S(=O)(=O)NCC(=O)OCC(=O)N2N=C(c3ccc(Cl)cc3)CC2c2ccco2)cc1C (centres undefined) the results were NR3A LBD binder 31.0*, rCAG binder 11.9, NadD inh 8.9 and FAS-TE inh 27.4.
Screening CN(C)S(=O)(=O)c1ccc(NC(=O)c2cc3ccccc3o2)cc1 returned NR3A LBD binder 30.7*, rCAG binder 2.2, NadD inh -13.6 and FAS-TE inh 10.1.
Screening O=C(/C=C/c1ccc([N+](=O)[O-])cc1)c1cccnc1 returned NR3A LBD binder 23.5*, rCAG binder -1.3, NadD inh 0.2 and FAS-TE inh -5.8.
